# Test results published in PubChem BioAssay (EPA / NIEHS).
# A structure can be active in one record and inactive in another. Active and inactive are the calls of the source. Rule for the calls: active = hit-call score of the fitted dose curve at least 0.9, where 1 is the maximum; inactive = score below 0.9.
# Assay: CCTE_Shafer_MEA_dev_per_burst_spike_percent: CCTE's Neural Network Formation Assay for Percent of Spikes in a Burst, Shafer Lab (AID 2284032)
# Description: CCTE_Shafer_MEA_dev assay is conducted using Axion Biosystems 48 well microelectrode array (MEA) plates and Maestro recording system. Each well of the MEA plate contains a grid of 16 microelectrodes embedded in the culture surface. Electrically active cells, such as neurons, can be cultured over the electrodes, and electrical activity in these cells can be recorded extracellularly. The spontaneous firing of neurons is captured from each electrode on a microsecond timescale providing both temporally and spatially precise data. […] The CCTE_Shafer_MEA_dev assay uses primary cultures of rat cortical neurons. Recordings are made on days post-plating 5, 7, 9 and 12. As these cultures mature over time, neural networks develop functional activity and form cohesive networks in which electrical activity can be highly coordinated. CCTE_Shafer_MEA_dev_per_burst_spike_percent is 1 of 19 assay components of the CCTE_Shafer_MEA_dev assay. It measures the percentage of spikes (action potential firings) in a single-electrode burst (temporally-clustered group of spikes) as the total number spikes in bursts divided by the total number of spikes during a recording in a microelectrode array (MEA) using Axion Biosystems Maestro 768 channel amplifier with the AxIS adaptive spike detector. The percent of spikes in bursts is averaged across the actively bursting electrodes to report a well-mean value. To collapse across multiple recordings made on days post-plating 5, 7, 9 and 12, the trapezoidal area-under-the-curve of the component is calculated.Data from the assay component CCTE_Shafer_MEA_dev_per_burst_spike_percent was analyzed into 1 assay endpoint. This assay endpoint, CCTE_Shafer_MEA_dev_per_burst_spike_percent, was analyzed in the negative analysis fitting direction relative to DMSO as the negative control and baseline of activity. Using a type of functional reporter, gain or loss-of-signal activity can be used to understand electrical activity.
# On the day prior to culture, each well was coated thoroughly with 150 uL of 0.05% polyethyleneimine (PEI, Sigma Cat P3143) in 50 mM HEPES (Sigma Cat H7523) at a pH of 8. The plate was incubated at 37C for one hour. PEI was rinsed out with 500 uL of sterile water three times. Plates were stored at 4C until the day of culture. This culture was plated at a seeding density of 1.5 x 10^5 cells/well on a 48-well MEA plate, prepared as described above. Cells were administered via a 25 uL media/laminin ([…]; Sigma Cat L2020-1MG) drop directly onto the microelectrode array, as adding the cells with the laminin results in better attachment than pre-coating with laminin. After 2 hours, an additional 475 uL of cortical media was added and the cells returned to the incubator. Exposure starts at day 0 of plating and is continued over twelve days of network development until the experiment is terminated. Cells are fed with fresh medium on DIV 5 and 9, following the recordings on those days. The entire volume of media in the well is exchanged and any vehicle or compound treatment is renewed. Complete details are found in OP-NHEERL/ISTD/SBB/TJS/2015-03-r0 (available on request, email shafer.tim@epa.gov). Measurement of the electrical activity is non-invasive, and recordings can be made from the same plate over multiple different days of the culture. In cortical neurons, this allows for the measurement of extracellular action potentials over the period during which networks form in the MEA plate.
SMILES,outcome,AC50
C[Si]1(C)O[Si](C)(C)O[Si](C)(C)O[Si](C)(C)O1,inactive,
CCCc1cc(=O)[nH]c(=S)[nH]1,inactive,22.9 µM (active)
OC[C@@H](O)[C@@H](O)[C@H](O)[C@H](O)CO,inactive,
FC(F)(F)C(F)(F)C(F)(F)C(F)(F)C(F)(F)C(F)(F)CCI,inactive,
CC(C)c1ccc(C(=O)N=C(N)N)cc1S(C)(=O)=O,inactive,
CC(=O)Oc1ccccc1C(=O)O,inactive,
C=CCc1ccc(O)c(OC)c1,inactive,
O=c1[nH]cc(F)c(=O)[nH]1,,1.47 µM (active)
Cc1cc(=O)[nH]c(=S)[nH]1,inactive,
